The panel holds about 83,000 compounds, 20% with a hit somewhere; the sample as a whole holds those more often.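 Treatment: one concentration, 48 hours, 96-well format. Scoring: percent growth, with anything below 10 considered active.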 Unmarked numbers belong to inactive results. The source made the active and inactive calls.

Test systems include SK-MEL-2 melanoma; EKVX NSCLC; SN12C renal; UO-31 renal; TK-10 renal; ACHN renal; CAKI-1 renal; A498 renal; CCRF-CEM leukemia; MOLT-4 leukemia; SR leukemia; RPMI-8226 leukemia; OVCAR-8 ovarian; OVCAR-5 ovarian; OVCAR-4 ovarian; SK-OV-3 ovarian; IGROV1 ovarian; OVCAR-3 ovarian; HS 578T breast; NCI/ADR-RES ovarian.
Assay in all cases: NCI-60 one-dose screen, 48 h (100 = growth as untreated, 0 = no growth, -100 = all killed)
What all share (details): 10 µM unless noted

Consider `c1nc2ccc(-c3cc4ccc5[nH]ncc5c4c4c3CCCC4)cc2[nH]1`, for which the growth is 43% with SK-MEL-2 melanoma; 93% in the test on EKVX NSCLC; 76.4% in the test on SN12C renal; 92.9% in the test with UO-31 renal; 61.7% in the test on TK-10 renal; 52.2% in the test with ACHN renal. Besides, the growth is 54% in the test on CAKI-1 renal; 49.9% in the test with A498 renal; 31% with CCRF-CEM leukemia; 33.8% in the test on MOLT-4 leukemia; 8.69% (active) in the test with SR leukemia; 58.1% in the test on RPMI-8226 leukemia. The growth with OVCAR-8 ovarian was 78.5%; with OVCAR-5 ovarian, 69.3%; in the test on OVCAR-4 ovarian, 88%; in the test on SK-OV-3 ovarian, 50.2%; in the test with IGROV1 ovarian it was 36%; with OVCAR-3 ovarian, 89.5%. In addition, the growth is 65.2% in the test with HS 578T breast and 110% in the test with NCI/ADR-RES ovarian.
Turning to `CCCCNC(=O)Oc1ccc(/C(=C(/C)Cc2ccc(OC)cc2)c2ccc(OCCN3CCCCC3)cc2)cc1`, the growth with SK-MEL-2 melanoma is 113%; in the test with EKVX NSCLC, 76.3%; with SN12C renal, 73.9%; with UO-31 renal it was 51%; in the test on TK-10 renal, 84.4%; in the test with ACHN renal, 91.3%. In addition, the growth was 83.6% with CAKI-1 renal; 96.3% in the test with A498 renal; 42.8% in the test on CCRF-CEM leukemia; 33.6% with MOLT-4 leukemia; -40.5% (active) in the test with SR leukemia; 32.3% in the test on RPMI-8226 leukemia. In addition, the growth with OVCAR-8 ovarian is 84.7%; in the test on OVCAR-5 ovarian, 84.5%; in the test with OVCAR-4 ovarian, 69.3%; in the test with SK-OV-3 ovarian, 95.5%; with IGROV1 ovarian, 84.5%; in the test on OVCAR-3 ovarian, 77.1%. Besides, the figures for the growth with HS 578T breast and in the test on NCI/ADR-RES ovarian were 72.9% and 81.9%, respectively.
In the case of `CCOC(=O)C1=C(C)/C(=C\c2[nH]c(C)c(C(=O)OCC)c2C)N=C1C`, the growth is 85.6% in the test on SK-MEL-2 melanoma; 94.2% in the test with EKVX NSCLC; 79.1% with SN12C renal; 73.7% with UO-31 renal; 108% in the test on TK-10 renal; 96.5% with ACHN renal. Besides, the growth in the test with CAKI-1 renal is 85%; in the test on A498 renal, 103%; in the test with CCRF-CEM leukemia, 4.69% (active); in the test with MOLT-4 leukemia, 9.99% (active); with SR leukemia it was 11.9%; in the test on RPMI-8226 leukemia it was 62.9%. The growth is 61.5% in the test on OVCAR-8 ovarian; 97.8% in the test with OVCAR-5 ovarian; 81.9% in the test on OVCAR-4 ovarian; 84.4% in the test with SK-OV-3 ovarian; 97% in the test on IGROV1 ovarian; 21.7% with OVCAR-3 ovarian. Moreover, the growth with HS 578T breast was 103%; in the test with NCI/ADR-RES ovarian, 88.9%.
For the compound `Cc1cccc(Oc2ccc(Nc3ncnc4ccc(NC(=O)CN5CCN(C)CC5)cc34)cc2Cl)c1`, the growth in the test with SK-MEL-2 melanoma was -70.7% (active); with EKVX NSCLC, 25.1%; in the test with SN12C renal, 46.4%; with UO-31 renal, 22.2%; in the test on TK-10 renal, 18.8%; in the test with ACHN renal, -7.41% (active). The growth is 12.9% with CAKI-1 renal; 5.9% (active) with A498 renal; 4.6% (active) in the test on CCRF-CEM leukemia; 3.77% (active) with MOLT-4 leukemia; 4.43% (active) with SR leukemia; -27.9% (active) in the test on RPMI-8226 leukemia. For the same compound, the growth is 13.2% in the test on OVCAR-8 ovarian; 68.2% in the test with OVCAR-5 ovarian; -13.5% (active) in the test with OVCAR-4 ovarian; 6.73% (active) in the test with SK-OV-3 ovarian; -21.9% (active) in the test on IGROV1 ovarian; 10.1% with OVCAR-3 ovarian. Also, the values for the growth in the test with HS 578T breast and in the test on NCI/ADR-RES ovarian were -2.13% (active) and 46.9%, respectively.
`COc1ccc(CCN2C(=O)/C(=C/c3ccc(C4Oc5ccccc5C5CC(c6ccccc6)=NN54)cc3)SC2=S)cc1` (stereo not given): the growth in the test with SK-MEL-2 melanoma is 103%; in the test on EKVX NSCLC, 97.4%; in the test with SN12C renal, 101%; in the test on UO-31 renal it was 80.7%; in the test with TK-10 renal it was 104%; in the test on ACHN renal, 102%. Besides, the growth is 89.8% with CAKI-1 renal; 115% in the test with A498 renal; 36.6% with CCRF-CEM leukemia; 100% in the test on MOLT-4 leukemia; 105% in the test with SR leukemia; 96% in the test on RPMI-8226 leukemia. The growth with OVCAR-8 ovarian is 108%; in the test with OVCAR-5 ovarian it was 103%; in the test with OVCAR-4 ovarian it was 109%; with SK-OV-3 ovarian it was 103%; in the test on IGROV1 ovarian, 100%; in the test on OVCAR-3 ovarian, 105%. Besides, the figures for the growth with HS 578T breast and with NCI/ADR-RES ovarian were 103% and 110%, respectively.
As to `CCN(CC)CCN1C(=O)c2cccc3c(/C=C/CN4C(=O)c5cccc6cccc(c56)C4=O)ccc(c23)C1=O`, the growth in the test on SK-MEL-2 melanoma was 108%; with EKVX NSCLC it was 106%; in the test with SN12C renal, 96.1%; with UO-31 renal, 82%; in the test on TK-10 renal, 129%; with ACHN renal, 96.8%. The growth was 89% in the test with CAKI-1 renal; 77.7% in the test with A498 renal; 25.4% in the test with CCRF-CEM leukemia; 62.8% in the test with MOLT-4 leukemia; 38.6% with SR leukemia; 26.5% with RPMI-8226 leukemia. The growth in the test on OVCAR-8 ovarian was 92.1%; in the test with OVCAR-5 ovarian, 94.4%; in the test with OVCAR-4 ovarian, 102%; in the test with SK-OV-3 ovarian, 112%; with IGROV1 ovarian, 90.1%; in the test with OVCAR-3 ovarian, 108%. The growth was 84.8% in the test with HS 578T breast and 99.8% with NCI/ADR-RES ovarian.
In the case of `Cc1ccc2nc(-c3ccc(C(=O)NNC(=S)Nc4ccccc4)cc3)[nH]c2c1`, the growth in the test with SK-MEL-2 melanoma was 112%; with EKVX NSCLC, 93.2%; in the test on SN12C renal, 93.9%; in the test with UO-31 renal it was 89.8%; in the test on TK-10 renal it was 151%; in the test on ACHN renal, 99.6%. For the same compound, the growth in the test with CAKI-1 renal is 95.3%; in the test with A498 renal, 46.6%; in the test on CCRF-CEM leukemia, 88.8%; in the test on MOLT-4 leukemia it was 83.3%; with SR leukemia it was 88.6%; in the test on RPMI-8226 leukemia, 85.1%. Also, the growth in the test on OVCAR-8 ovarian was 95.7%; in the test on OVCAR-5 ovarian, 98.3%; in the test with OVCAR-4 ovarian, 88.2%; in the test on SK-OV-3 ovarian, 98.3%; in the test with IGROV1 ovarian, 86.4%; in the test with OVCAR-3 ovarian it was 95%. In addition, the results for the growth in the test on HS 578T breast and in the test on NCI/ADR-RES ovarian were 111% and 100%, respectively.

Values taken from PubChem BioAssay (NCI).
